Experiment [1] addresses Cytochrome P450 2C9 (Homo sapiens) (UniProt P11712). In words: Cytochrome P450 family 2 subfamily C member 9 (CYP2C9) small molecule antagonists: luciferase biochemical (cell-free) qHTS assay (AID 1645842; active = well fitted curve in the direction sought with a large enough effect in the repeat runs; an effect the other way counts as inactive or inconclusive; note: nearly all actives have a fitted effect of over 55% in size; for activity change, negative = inhibition: series mostly up to about 57 µM). The gist of the method: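 P450-Glo CYP2C9 system: proluciferin substrate with enzyme in mix containing 0.4% BSA, 10 min at room temperature, then NADPH regeneration solution added and incubated 1 h at 37C. Detection reagent stopped reaction; luminescence read after 20 min as RLU.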

Experiment [2] in a line: Primary qHTS for inhibitors of nuclear receptor binding SET domain protein 2 (NSD2) in an isogenic RCH-ACV NSD2 p.E1099K mutant (9B) (AID 1645876). Note: nearly all actives have a fitted effect of over 70% in size. A general note: qHTS replaces the single test concentration by a dilution series.
A short description of experiment [3]: Primary qHTS for inhibitors of nuclear receptor binding SET domain protein 2 (NSD2) in an RCH-ACV wild type WT cells (2C) (AID 1645877). Note: nearly all actives have a fitted effect of over 70% in size.

Data on 23 compounds can be found in PubChem BioAssay (NCATS).

Molecules are shown by their SMILES. “And” between values parts separate entries of the source, which are not always exact repeats. Equal values may be shown once. Records with an inconclusive call do not appear. A number with no mark means an inactive call. The source made the active and inactive calls. Unless noted, calls come from the whole dose curve; as a rule, active = well fitted curve in the direction sought with a large enough effect; inconclusive = small, poorly fitted or top-dose-only effect, or another doubt; inactive = no such curve, though single readings can be large; an effect the other way counts as inactive or inconclusive.
% is set by controls: 0 for no effect and ±100 for the full control effect; potency is the fitted concentration of half-maximal effect.

Sequence of Cytochrome P450 2C9 (Homo sapiens) (P11712 whole entry, looked up): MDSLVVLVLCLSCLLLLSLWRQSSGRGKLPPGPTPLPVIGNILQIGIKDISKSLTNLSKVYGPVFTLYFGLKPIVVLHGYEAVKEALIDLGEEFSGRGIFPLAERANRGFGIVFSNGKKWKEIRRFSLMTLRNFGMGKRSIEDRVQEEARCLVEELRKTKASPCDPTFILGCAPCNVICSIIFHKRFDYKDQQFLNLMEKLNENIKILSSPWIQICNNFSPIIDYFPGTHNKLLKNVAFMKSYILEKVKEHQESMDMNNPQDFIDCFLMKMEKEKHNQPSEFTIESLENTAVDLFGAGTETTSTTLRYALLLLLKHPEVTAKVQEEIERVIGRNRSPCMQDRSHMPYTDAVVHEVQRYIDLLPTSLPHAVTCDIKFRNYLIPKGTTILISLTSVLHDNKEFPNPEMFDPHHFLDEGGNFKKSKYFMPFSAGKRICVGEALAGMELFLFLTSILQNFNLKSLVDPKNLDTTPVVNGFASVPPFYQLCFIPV

Regarding `O=C(N[C@H]1CCC[C@H](CO)C1)C1CCN(c2nc3cc(Cl)c(-c4ccc(Cl)cc4)cc3o2)CC1`, the Potency result in experiment [1] is “inactive”. Also, the results for the Potency in experiment [2] and in experiment [3] were 20.5 µM (active) and 16.3 µM (active), respectively.
For `COc1ccc(N2CCN(C(=O)c3cc4c(s3)-c3ccccc3S(=O)(=O)C4)CC2)cc1`, in experiment [1], the Potency is 10.7 µM (active). The Potency entry in experiment [2] and in experiment [3] was “inactive” throughout.
Regarding `C=CC(=O)Nc1ccc2ncnc(Nc3cccc(Br)c3)c2c1`, the Potency in experiment [1] was 3.38 µM (active); in experiment [2] it was 4.68 µM (active); in experiment [3], 4.17 µM (active).
Regarding `CCN(CC)C(=O)C(c1ccccc1)N1CCN(c2ccc(NC(=O)c3ccccc3-c3cccnc3)cc2F)CC1` (centres undefined), the Potency in experiment [1] is 9.52 µM (active). Also, the Potency entry in experiment [2] and in experiment [3] was “inactive” throughout.
For the compound `Cn1c(=O)c2c(ncn2Cc2ccc(C(C)(C)C)cc2)n(C)c1=O`, the Potency in experiment [1] was 23.9 µM (active); in experiment [2], 6.49 µM (active); in experiment [3], 7.28 µM (active).
In the case of `COc1cc2ncnc(Nc3ccc(O)c(Br)c3)c2cc1OC`, the Potency is 5.35 µM (active) in experiment [1]; 11.6 µM (active) and 10.5 µM (active) in experiment [2]; 13 µM (active) and 14.8 µM (active) in experiment [3].
For `CN(C)C(=O)C(=O)c1cn(C)c2cc(Cl)c(C(=O)N3CCC(Cc4ccc(F)cc4)CC3)cc12`, the Potency result in experiment [1] was “inactive”. The Potency in experiment [2] and in experiment [3] was 23 µM (active) in each case.
Consider `CCOc1ccc(CCNC(=O)c2cc3sc(Cl)cc3n2C)cc1OCC`, for which the Potency in experiment [1] was 2.39 µM (active). The Potency entry in experiment [2] and in experiment [3] was “inactive” each time.
As for `CC(C)c1noc(C2CCN(c3ncnc(Nc4ccc(S(C)(=O)=O)cc4F)c3[N+](=O)[O-])CC2)n1`, the Potency result in experiment [1], in experiment [2] and in experiment [3] was “inactive” in each case.
In the case of `Oc1cccc(C2NC(=S)Nc3cccc(F)c32)c1` (centres undefined), the Potency was 15.1 µM (active) in experiment [1], 3.65 µM (active) in experiment [2] and 4.09 µM (active) in experiment [3].
For `Cc1cc(-c2cc(OC(=O)c3ccccc3)ccc2Cl)cc2nnc(Nc3ccc(OCCN4CCCC4)cc3)nc12` the same measures were “inactive”, 12.9 µM (active) and 7.96 µM (active).
Turning to `CCCc1cc(C)[nH]c(=O)c1CNC(=O)c1cc(-c2ccc(N3CCN(C(C)C)CC3)nc2)cc2c1cnn2C(C)C`, the Potency in experiment [1] was 10.7 µM (active); in experiment [2] it was 11.5 µM (active) and 7.42 µM (active); in experiment [3], 11.5 µM (active) and 5.25 µM (active).
Turning to `COc1cc2c(cc1OC)CN(C(=O)/C=C/c1c(-c3ccccc3)n(C)c3ncccc13)CC2`, the Potency is 0.268 µM (active) in experiment [1], 8.17 µM (active) in experiment [2] and 11.5 µM (active) in experiment [3].
On the same counts, the results for `CCNC(=O)Nc1ccc(-c2nc3c(c(N4CCOCC4C)n2)CCN(C2COC2)C3)cc1` (centres undefined) are 16.9 µM (active), 0.325 µM (active) and 0.459 µM (active).
Regarding `CCCCCCOC(=O)/N=C(\N)c1ccc(NCc2nc3cc(C(=O)N(CCC(=O)OCC)c4ccccn4)ccc3n2C)cc1`, in experiment [1], the Potency entry is “inactive”. Moreover, the Potency in experiment [2] was 20.5 µM (active); in experiment [3] it was 16.3 µM (active).
On the same counts, the results for `Cc1cc(OCCCS(C)(=O)=O)cc(C)c1-c1cccc(COc2ccc3c(c2)OCC3CC(=O)O)c1` (centres undefined) are “inactive”, “inactive” and “inactive”.
For the compound `Cc1ccc(O)cc1Nc1ccnc(Nc2cccc(C(N)=O)c2)n1`, the values for the Potency in experiment [1], in experiment [2] and in experiment [3] were 1.9 µM (active), 4.59 µM (active) and 4.09 µM (active), respectively.
As to `CCC(=C(c1ccc(OCCN2CCCC2)cc1)c1ccc(OCCN2CCCC2)cc1)c1ccccc1`, in experiment [1], the activity change, negative = inhibition was 1.82% [at 11.5 µM]. Also, the Potency in experiment [2] and in experiment [3] was 3.65 µM (active) throughout.
Consider `C=CC(=O)N1CCC[C@@H](n2nc(-c3cccc(C(=O)Nc4ccc(C(C)C)c(C)c4)c3)c3c(N)ncnc32)C1`, for which the figures for the Potency in experiment [1], in experiment [2] and in experiment [3] were 8.49 µM (active), 8.17 µM (active) and 9.16 µM (active), respectively.
Consider `O=C(NCc1nc2ccccc2c(=O)n1-c1ccc(F)cc1)Nc1ccc(Cl)c(C(F)(F)F)c1`, for which the Potency in experiment [1] is 10.7 µM (active); in experiment [2], 25.8 µM (active); in experiment [3], 23 µM (active).
Consider `CC(C)S(=O)(=O)c1ccc2nccc(Nc3ccc4scnc4c3)c2c1`, for which the Potency in experiment [1] is 6.74 µM (active); in experiment [2], 9.34 µM (active); in experiment [3], 10.5 µM (active).
Regarding `Cn1ncc(Cl)c1-c1cc(C(=O)N[C@H](CN)Cc2ccc(F)c(F)c2)sc1Cl`, the Potency was 13.5 µM (active) in experiment [1]; 1.63 µM (active) and 1.05 µM (active) in experiment [2]; 2.05 µM (active) and 1.05 µM (active) in experiment [3].
With `Cc1ccccc1C(C(=O)NC1CCCCC1)N(C(=O)Cn1cnc2ccccc21)c1cccc(F)c1` (centres undefined), the Potency was 16.9 µM (active) in experiment [1], 12.9 µM (active) in experiment [2] and 23 µM (active) in experiment [3].
